Source: PubChem BioAssay
3T3 cytotox: cytotoxic compounds in NIH 3T3 cells | 4.3% of 94,000 active | NIH 3T3 viability, CellTiter-Glo ATP luminescence, 48-72 h | AID 1345082 | Potency, µM (top dose mostly 96.7 µM), most hits filed as inhibitors; further: nearly all actives have a fitted effect of over 55% in size
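Mouse fibroblast NIH 3T3 cells, 400 per well, received compound via pintool and were incubated for 48 or 72 hr prior to CellTiter-Glo ATP luminescence measurement.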
FLuc inh-1: blocks purified firefly luciferase enzyme activity. purified P. pyralis luciferase, luminescence, biochemical. Potency, µM (doses to about 115 µM), most hits filed as inhibitors. 2.5% of 76,000 active. AID 1347043; further: nearly all actives have a fitted effect of over 65% in size
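Purified 10nM P. pyralis luciferase with 10uM D-luciferin and 10uM ATP in 50mM Tris acetate pH 7.5, 10mM Mg acetate, 0.01% Tween-20, 0.05% BSA. qHTS titration; luminescence read by CCD imager.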
HEK293 tox: HEK 293 cell cytotoxicity; Potency, µM (top dose mostly 115 µM), usual class: inhibitors; AID 1345083; HEK 293 viability, ATP luminescence (CellTiter-Glo), 48-72 h; 6.6% of 94,000 active; further: nearly all actives have a fitted effect of over 60% in size
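HEK 293 cells at 250 cells/well were exposed to compounds by pintool transfer for 48 or 72 hr at 37 degree Celsius, 5% CO2. Viability was read as ATP-coupled luminescence with CellTiter-Glo after 10 min at room temperature.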
GPT2 inhibitor: GPT2 alanine aminotransferase inhibition; Q8TD30; Potency, µM (titrated, usually from 57.7 µM), usual class: inhibitors; Recombinant GPT2, coupled pyruvate oxidase/HRP Amplex Red fluorescence; 0.25% of 100,000 active; AID 1671188; further: nearly all actives have a fitted effect of over 60% in size
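Inhibition is scored from Amplex Red fluorescence generated when pyruvate oxidase and HRP act on pyruvate released by GPT2. Reactions contain 10ng/uL enzyme, 250uM a-KG and 2mM L-alanine and run 30 min at room temperature.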
NPR1 antag: blocks ANP-stimulated signaling of human Npr1 receptor; P16066; HEK293 hNpr1 GloSensor cGMP, ANP-stimulated luminescence; 1.6% of 76,000 active; AID 1347048; Potency, µM (series often up to 46.3 µM), usual class: inhibitors; calls by dose curve; further: nearly all actives have a fitted effect of over 60% in size
Target sequence (P16066 whole entry, looked up): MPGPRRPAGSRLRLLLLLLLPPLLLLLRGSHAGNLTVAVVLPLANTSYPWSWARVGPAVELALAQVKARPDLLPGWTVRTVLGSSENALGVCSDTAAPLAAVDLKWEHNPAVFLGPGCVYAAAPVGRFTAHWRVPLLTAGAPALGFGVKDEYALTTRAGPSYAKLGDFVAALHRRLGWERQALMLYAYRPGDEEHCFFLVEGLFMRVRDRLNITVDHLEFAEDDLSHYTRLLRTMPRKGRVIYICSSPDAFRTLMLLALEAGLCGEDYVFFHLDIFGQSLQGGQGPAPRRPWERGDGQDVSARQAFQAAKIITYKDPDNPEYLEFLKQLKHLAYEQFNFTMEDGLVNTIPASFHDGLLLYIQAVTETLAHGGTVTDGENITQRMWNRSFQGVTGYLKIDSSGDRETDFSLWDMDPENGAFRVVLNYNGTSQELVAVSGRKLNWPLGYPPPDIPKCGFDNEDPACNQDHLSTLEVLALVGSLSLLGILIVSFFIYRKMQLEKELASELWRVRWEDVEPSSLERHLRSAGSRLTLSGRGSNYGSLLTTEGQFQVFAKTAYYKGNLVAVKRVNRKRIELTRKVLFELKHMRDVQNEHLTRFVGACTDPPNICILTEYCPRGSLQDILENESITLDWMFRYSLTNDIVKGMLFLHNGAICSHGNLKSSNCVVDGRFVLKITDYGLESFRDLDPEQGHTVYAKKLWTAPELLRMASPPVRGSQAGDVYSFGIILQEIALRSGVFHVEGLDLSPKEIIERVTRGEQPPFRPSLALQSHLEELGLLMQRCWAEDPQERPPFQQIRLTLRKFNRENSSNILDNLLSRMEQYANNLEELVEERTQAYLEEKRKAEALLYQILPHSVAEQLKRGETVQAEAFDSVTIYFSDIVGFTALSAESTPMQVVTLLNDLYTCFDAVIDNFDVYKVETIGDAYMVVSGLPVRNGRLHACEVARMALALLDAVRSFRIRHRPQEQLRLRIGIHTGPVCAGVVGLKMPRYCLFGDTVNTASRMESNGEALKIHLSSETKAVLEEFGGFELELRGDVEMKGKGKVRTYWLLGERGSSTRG
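Compound pre-incubated 30 min at room temperature on GloSensor-loaded HEK293 cells stably carrying hNpr1 and the pGS-40F cGMP biosensor. Stimulation uses hNppA at 0.1 nM final; luminescence is taken at baseline and 20 min post-agonist.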
FLuc SDR no ATP: firefly luciferase binding stabilization, ATP absent | 7.8% of 1,300 active | Purified FLuc-C-HiBiT, Nano-Glo HiBiT luminescence, no ATP | shares compounds with FLuc inh-1 | Potency, µM (doses to about 32.7 µM), hits mostly activators; further: nearly all actives have a fitted effect of over 55% in size
FLuc SDR ATP: firefly luciferase binding stabilization, ATP added; shares compounds with FLuc inh-1; purified FLuc-C-HiBiT + ATP, HiBiT complementation luminescence; Potency, µM (titrated, usually from 32.7 µM), actives largely listed as activators; 8.7% of 1,300 active;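 further: signal reports ligand binding via conformational change of the enzyme rather than luciferase catalysis; nearly all actives have a fitted effect of over 55% in size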
FLuc inh-2: blocks firefly luciferase enzymatic activity | shares compounds with FLuc inh-1 | purified FLuc-C-HiBiT enzyme, luciferin luminescence | Potency, µM (highest dose often 32.7 µM), most hits filed as inhibitors | 42% of 1,300 active | AID 1963320; further: nearly all actives have a fitted effect of over 70% in size
Hits are given with their value; - = inactive; ? = inconclusive; . = no result shown. Sampled rows, rich in hits. Any-hit rate of the full collection: about 10%. Unless noted, the call rests on the fitted dose curve; in most records, active means well fitted curve in the direction sought with a large enough effect; inconclusive means small, poorly fitted or top-dose-only effect, or another doubt; inactive means no such curve, though single readings can be large; an effect the other way counts as inactive or inconclusive.

SMILES | 3T3 cytotox | FLuc inh-1 | HEK293 tox | GPT2 inhibitor | NPR1 antag | FLuc SDR no ATP | FLuc SDR ATP | FLuc inh-2
Cc1ccccc1NC(=O)c1cc2n(n1)CC(c1ccc(Cl)cc1)OC2 (configuration not stated) | ? | - | ? | - | ? | . | . | .
CCc1ccc2nc(N3CCC(C(=O)O)CC3)sc2c1 | . | . | . | . | . | 2.48µM | 0.07µM | 0.0351µM
CCOP(=O)(Cc1ccc(-c2nc3ccccc3s2)cc1)OCC | . | . | . | . | . | - | - | ?
CC(C)N1C[C@@H](COc2ccc(-c3ccccc3)cc2)[C@H](c2ccccc2)S1(=O)=O | - | . | ? | . | . | . | . | .
COc1ccc(Cn2c(=O)c(C(=O)N3CCN(C(=O)C4CC4)CC3)nc3cccnc32)cc1 | - | . | - | . | . | . | . | .
O=C(Cc1ccccc1)NC1CCN(CCn2nc3n(c2=O)CCCC3)C1 (configuration not stated) | - | . | - | . | . | . | . | .
COc1ccc(NC(=O)Nc2ccc(C)n(CC(=O)NCC(C)C)c2=O)cc1 | - | 1.58µM | - | - | - | 7.85µM | ? | 3.51µM
COC(=O)N1CCC(C(=O)N2CCC(c3nc4ncccc4[nH]3)CC2)CC1 | - | . | - | - | . | . | . | .
CNC(=O)c1cc2cc(-c3c(C)noc3C)nc(-c3cccnc3)c2o1 | ? | - | ? | - | - | . | . | .
COc1ccccc1CC(=O)NC1CCN(c2cnn(CC3CC3)c(=O)c2)CC1 | - | - | - | - | - | . | . | .
COc1cccc(CN2CCNc3cc(-c4ccnc(C)c4)ncc3C2)c1 | ? | 14µM | 71µM | - | - | - | - | ?
Cc1ccc(-n2ncc3c(N4CCN(C)CC4)ncnc32)cc1 | . | . | . | . | . | - | ? | 5.56µM
CCOc1ccc(-n2nc(CO)c(C(=O)NCc3ccccn3)n2)cc1 | . | . | . | . | . | - | - | ?
COc1cccc(CN2CCCC(O)(CN3CCCCC3)C2=O)c1 (configuration not stated) | - | - | - | - | - | . | . | .
CNC(=O)c1cc2cc(-c3c(C)noc3C)nc(-c3cccc(CO)c3)c2o1 | ? | - | ? | - | - | . | . | .
CCCOc1ccccc1C(=O)Nc1ccc(-c2nc3ccc(C)cc3s2)cc1 | . | . | . | . | . | ? | ? | 6.24µM
COc1ccc(-c2cc(=O)c3cc(OCC(=O)OC(C)C)ccc3o2)cc1 | . | . | . | . | . | ? | ? | 3.9µM
O=C(C[C@H]1NC(=O)c2ccccc2NC1=O)Nc1nnc(Cc2ccccc2)s1 | - | - | - | ? | - | . | . | .
COc1ccc(Nc2cc(C(=O)NC3CCC(C)CC3)c3ccccc3n2)cc1OC (configuration not stated) | . | . | . | . | . | - | - | -
CCS(=O)(=O)N1CCCC(Cc2ncc(C)n2Cc2ccc(F)cc2)C1 (configuration not stated) | - | - | - | - | - | . | . | .
CC(C)CCN1C(=O)CC[C@]2(C(=O)N(C)Cc3ccccc3)CCCC[C@@H]12 | ? | - | ? | - | - | . | . | .
COc1ccc(C(=O)N2CCCC(c3nc(-c4ccccc4)no3)CCNC(=O)CC2)c(OC)n1 (configuration not stated) | - | 7.94µM | - | - | ? | - | - | ?
COc1ccc(C(=O)Oc2ccc(C(c3c(C)[nH][nH]c3=O)c3c(C)[nH][nH]c3=O)cc2)cc1 | . | . | . | . | . | - | - | ?
COc1ccc(NC(=O)CCC2CCCN(C(=O)C3=C(C)OCCO3)C2)cc1Cl (configuration not stated) | - | - | ? | - | - | . | . | .
COc1cccc(C(=O)Nc2ccc(-c3nc4ccc(C)cc4s3)cc2)c1OC | . | . | . | . | . | - | - | -
SMILES | 3T3 cytotox | FLuc inh-1 | HEK293 tox | GPT2 inhibitor | NPR1 antag | FLuc SDR no ATP | FLuc SDR ATP | FLuc inh-2
COc1ccc(-c2cc3c(=O)n(CCNC(=O)c4cccc(N(C)C)c4)ccn3n2)cc1 | - | 3.5µM | ? | - | - | - | ? | ?
CCOC(=O)C1(Cc2ccccc2F)CCCN(C(=O)c2ccc3ncccc3c2)C1 (configuration not stated) | ? | - | ? | - | - | . | . | .
Cc1cnc(CCNC(=O)Nc2ccc3c(c2)OCCO3)n1Cc1ccc(F)cc1 | - | 14.1µM | 39.8µM | - | - | - | - | ?
Cc1ccc(Nc2ncnc3c2nc2n3CCCC2)c(Br)c1 | . | . | . | . | . | ? | ? | 4.95µM
O=C(O)c1ccc(-c2ccc(N3CCCCCC3)nc2)cc1 | ? | 4.47µM | - | - | - | ? | ? | 2.48µM
COc1ccc(-c2ccc(C(=O)N3CCC(NC(=O)NC4CCCC4)CC3)cc2)nn1 | - | . | ? | . | . | . | . | .
O=C1Cc2c(-c3cccc4ccccc34)n[nH]c2CN1CCOc1ccccc1 | 44.7µM | 10µM | 44.7µM | - | ? | - | - | ?
COCCCNC(=O)C1CCN(c2nccc(Nc3ccccc3F)n2)CC1 | ? | . | ? | - | . | . | . | .
Cc1ccccc1CN1C[C@H](O)C[C@H]1c1nc(-c2ccncc2)no1 | ? | - | ? | - | - | . | . | .
Cc1cccc(CNC(=O)Cc2csc3ccccc23)c1 | . | . | . | . | . | - | - | -
COc1cc(F)ccc1-c1cnc2n[nH]c(-c3ccccc3)c2n1 | ? | - | ? | - | - | . | . | .
CC(C)(C)CC(=O)Nc1ccc([C@H]2OCC(=O)N(Cc3ccc(F)cc3)[C@@H]2CO)cc1 | ? | - | ? | - | - | . | . | .
O=C(c1ccc(Cl)cc1)N1CC2(CCCN(CC3CC3)C2)Cc2ccccc21 (configuration not stated) | ? | . | ? | - | . | . | . | .
Cc1nccn1CCN(C)c1ccc(-c2nc(COc3ccccc3)no2)cn1 | ? | 12.6µM | ? | - | ? | - | - | 9.89µM
Cc1ccc(CN2C(=O)[C@@H]3C[C@@H](O)CN3C3(CN(Cc4cccs4)C3)C2=O)o1 | - | - | - | - | - | . | . | .
CCCN(C)C(=O)Cc1ccc(N(Cc2ccc(F)cc2)C(=O)c2ccco2)cc1 | ? | - | ? | - | - | . | . | .
c1csc(CNC[C@H]2Cn3cc(-c4ccc5c(c4)OCCCO5)nc3CO2)n1 | - | ? | - | - | - | . | . | .
COc1ccc(-c2noc(Nc3ccccc3)n2)cc1 | - | 1.1µM | ? | - | 10µM | - | ? | 2.2µM
Cc1nn(-c2ccc(C(C)(C)C)cc2)c(C)c1[C@@H]1C=C[C@@H](NC(=O)COCC(=O)O)C1 | ? | 22µM | - | - | - | - | - | ?
Cc1ccc(-c2cnc([C@@H]3COCCN3Cc3ccccc3F)[nH]2)cc1 | ? | - | ? | - | - | . | . | .
COc1cccc(-c2csc(CN3CCCC(C)(NC(C)=O)C3)c2)c1 (configuration not stated) | ? | 5µM | ? | - | - | - | - | ?
COc1ccc(NC(=O)Cc2ccc(N(Cc3ccc(C)cc3)C(=O)c3ccco3)cc2)cc1 | ? | - | ? | - | - | . | . | .
